Results reported in PubChem BioAssay (EPA / NIEHS).
The source made the active and inactive calls. Rule for the calls: active = hit-call score of the fitted dose curve at least 0.9, where 1 is the maximum; inactive = score below 0.9.

Key:
[1] = read-out: Macrophage colony-stimulating factor (MCSF), CSF1 (gene 1435); assay: BSK_hDFCGF_MCSF: BioMAP Diversity Plus: hDFCGF Assay for Macrophage colony-stimulating factor (MCSF) Biomarker Activity (AID 2283060); conditions: primary human foreskin fibroblasts; actives raise or lower the signal
In short: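 M-CSF levels, determined by ELISA, are taken at 24 h after dosing human skin fibroblasts. Responses in either direction are fitted with DMSO serving as the baseline.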

[2] = BSK_hDFCGF_SRB: Viability Assessment in the BioMAP Diversity Plus: hDFCGF Assay (AID 2283061); conditions: primary human foreskin fibroblasts;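 note: cells exposed to compound for 24 h before the read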
In short: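 Cells were dosed with test chemical, cultured 24 h, fixed with 10% TCA, then stained with 0.1% SRB and read at 560 nm. The fibroblasts were human foreskin primary cells, and DMSO served as baseline.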

[3] = read-out: TIMP metallopeptidase inhibitor 1 (TIMP1), TIMP1 (gene 7076); assay: BSK_hDFCGF_TIMP1: BioMAP Diversity Plus: hDFCGF Assay for TIMP metallopeptidase inhibitor 1 (TIMP1) Biomarker Activity (AID 2283062); conditions: primary human foreskin fibroblasts; actives raise or lower the signal
In short: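 Fibroblasts from human foreskin are treated with test chemical and harvested at 24 h. TIMP-1 is quantified by ELISA, and gain or loss of signal is scored against DMSO.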

[4] = read-out: Monokine induced gamma interferon (MIG), CXCL9 (gene 4283); assay: BSK_hDFCGF_MIG: BioMAP Diversity Plus: hDFCGF Assay for Monokine induced gamma interferon (MIG) Biomarker Activity (AID 2283063); conditions: primary human foreskin fibroblasts; actives raise or lower the signal
In short: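 MIG signal, determined by ELISA, reflects 24 h chemical exposure of human skin primary fibroblasts. DMSO serves as negative control and baseline.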

[5] = read-out: Matrix Metallopeptidase 1 (MMP1), MMP1 (gene 4312); assay: BSK_hDFCGF_MMP1: BioMAP Diversity Plus: hDFCGF Assay for Matrix Metallopeptidase 1 (MMP1) Biomarker Activity (AID 2283064); conditions: primary human foreskin fibroblasts; actives raise or lower the signal
In short: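 Primary human foreskin fibroblasts exposed to chemicals for 24 h; MMP1 measured by ELISA. Cytotoxicity tracked by SRB staining in parallel cultures; bidirectional fit relative to DMSO.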

[6] = read-out: Vascular cell adhesion molecule 1 (VCAM1), VCAM1 (gene 7412); assay: BSK_hDFCGF_VCAM1: BioMAP Diversity Plus: hDFCGF Assay for Vascular cell adhesion molecule 1 (VCAM1) Biomarker Activity (AID 2283065); conditions: primary human foreskin fibroblasts; actives raise or lower the signal
In short: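 Cells are dosed, cultured for 24 h, then VCAM-1 is quantified by ELISA; signal increases and decreases are both fitted relative to DMSO.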

[7] = read-out: Plasminogen activator inhibitor-1 (PAI1), SERPINE1 (gene 5054); assay: BSK_hDFCGF_PAI1: BioMAP Diversity Plus: hDFCGF Assay for Plasminogen activator inhibitor-1 (PAI1) Biomarker Activity (AID 2283066); conditions: primary human foreskin fibroblasts; actives raise or lower the signal
In short: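 Human foreskin fibroblasts in the hDFCGF system were dosed with compound for 24 h; PAI-1 was quantified by ELISA. Bidirectional curve fitting used DMSO as negative control and baseline.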

[8] = read-out: Intercellular Adhesion Molecule 1 (ICAM1), ICAM1 (gene 3383); assay: BSK_KF3CT_ICAM1: BioMAP Diversity Plus: KF3CT Assay for Intercellular Adhesion Molecule 1 (ICAM1) Biomarker Activity (AID 2283067); conditions: primary human keratinocytes with fibroblasts; actives raise or lower the signal
In short: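 Dose the keratinocyte/fibroblast co-culture, wait 24 h, measure ICAM-1 by ELISA, then fit increases or decreases against DMSO. Cytotoxicity is checked in parallel cultures by SRB total-protein staining.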

[9] = BSK_KF3CT_SRB: Viability Assessment in the BioMAP Diversity Plus: KF3CT Assay (AID 2283069); conditions: primary human keratinocytes with fibroblasts;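 note: fitted for both signal gain and loss against DMSO baseline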
In short: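 Human keratinocyte and foreskin fibroblast co-culture exposed to chemical for 24 h. Total protein measured in parallel cultures by 0.1% sulforhodamine B staining after 10% TCA fixation, read at 560 nm; bidirectional fit relative to DMSO.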

[10] = read-out: Interleukin-1 alpha (IL1a), IL1A (gene 3552); assay: BSK_KF3CT_IL1a: BioMAP Diversity Plus: KF3CT Assay for Interleukin-1 alpha (IL1a) Biomarker Activity (AID 2283070); conditions: primary human keratinocytes with fibroblasts; actives raise or lower the signal
In short: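 Primary human keratinocyte plus foreskin fibroblast co-culture, dosed and measured at 24 h in 96-well plates. IL-1a level quantified by ELISA; bidirectional fit relative to DMSO.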

[11] = read-out: Transforming growth factor beta 1 (TGFb1), TGFB1 (gene 7040); assay: BSK_KF3CT_TGFb1: BioMAP Diversity Plus: KF3CT Assay for Transforming growth factor beta 1 (TGFb1) Biomarker Activity (AID 2283072); conditions: primary human keratinocytes with fibroblasts; actives raise or lower the signal
In short: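 Human keratinocyte plus foreskin fibroblast primary co-culture, dosed with chemical for 24 h. TGF-b1 quantified by ELISA. Activity fitted bidirectionally against DMSO negative control as baseline.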

[12] = read-out: C-C motif chemokine 2 (Homo sapiens) (UniProt P13500); assay: BSK_KF3CT_MCP1: BioMAP Diversity Plus: KF3CT Assay for Monocyte Chemoattractant Protein 1 (MCP1/CCL2) Biomarker Activity (AID 2283073); conditions: primary human keratinocytes with fibroblasts; actives raise or lower the signal
In short: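 Keratinocytes and foreskin fibroblasts were co-cultured, dosed with chemical, and sampled 24 h later. MCP-1 was quantified by ELISA, and the endpoint was analyzed with bidirectional fitting using DMSO as negative control.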

[13] = read-out: Matrix Metallopeptidase 9 (MMP9), MMP9 (gene 4318); assay: BSK_KF3CT_MMP9: BioMAP Diversity Plus: KF3CT Assay for Matrix Metallopeptidase 9 (MMP9) Biomarker Activity (AID 2283074); conditions: primary human keratinocytes with fibroblasts; actives raise or lower the signal;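 for AC50: MMP9 protein level quantified by ELISA in the co-culture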
In short: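 Human keratinocyte and foreskin fibroblast co-culture exposed to chemicals for 24 h; MMP9 biomarker measured by ELISA, bidirectional fitting relative to DMSO; cytotoxicity tracked by SRB total protein staining in parallel cultures.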

[14] = read-out: urokinase plasminogen activator (uPA), PLAU (gene 5328); assay: BSK_KF3CT_uPA: BioMAP Diversity Plus: KF3CT Assay for urokinase plasminogen activator (uPA) Biomarker Activity (AID 2283075); conditions: primary human keratinocytes with fibroblasts; actives raise or lower the signal
In short: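 Primary human keratinocyte/foreskin fibroblast co-culture exposed to chemical; uPA measured by ELISA at 24 h. Bidirectional fit versus DMSO, with parallel SRB total-protein staining for cytotoxicity.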

CD40, CD40 (gene 958) = assay: BSK_LPS_CD40: BioMAP Diversity Plus: LPS Assay for CD40 Biomarker Activity (AID 2283076); conditions: primary human HUVEC with PBMC; actives raise or lower the signal
In short: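 CD40 signal, measured by ELISA, is fitted in both directions relative to DMSO vehicle. The system is an LPS-driven human vascular primary co-culture of endothelial cells and PBMC, sampled 24 h after compound addition.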

[15] = read-out: E-selectin (Homo sapiens) (UniProt P16581); assay: BSK_LPS_Eselectin: BioMAP Diversity Plus: LPS Assay for Eselectin Biomarker Activity (AID 2283077); conditions: primary human HUVEC with PBMC; actives raise or lower the signal
In short: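 Signal of E-selectin, detected by ELISA, served as the endpoint; cells were umbilical vein endothelium with PBMC, read 24 h after treatment. DMSO defined baseline, and both increases and decreases were fitted.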

[16] = read-out: Interleukin-8 (IL8), CXCL8 (gene 3576); assay: BSK_LPS_IL8: BioMAP Diversity Plus: LPS Assay for Interleukin-8 (IL8) Biomarker Activity (AID 2283078); conditions: primary human HUVEC with PBMC; actives raise or lower the signal
In short: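 Endothelial cells and PBMC from human donors are co-cultured, treated with chemicals and LPS, then assayed for IL-8 by ELISA after 24 h. Parallel SRB staining (0.1% SRB after 10% TCA fixation, 560 nm) flags cytotoxicity.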

[17] = BSK_LPS_SRB: Viability Assessment in the BioMAP Diversity Plus: LPS Assay (AID 2283079); conditions: primary human HUVEC with PBMC;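 note: total protein by sulforhodamine B absorbance as a cytotoxicity measure; measured one day after compound addition; fitted in both directions against DMSO so loss or gain of signal counts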
In short: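 Overt cytotoxicity was gauged by sulforhodamine B total-protein staining in a primary human vascular endothelial and mononuclear cell co-culture 24 h post-dosing. Activity was fitted in both directions relative to DMSO.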

[18] = read-out: TIMP metallopeptidase inhibitor 2 (TIMP2), TIMP2 (gene 7077); assay: BSK_KF3CT_TIMP2: BioMAP Diversity Plus: KF3CT Assay for TIMP metallopeptidase inhibitor 2 (TIMP2) Biomarker Activity (AID 2283071); conditions: primary human keratinocytes with fibroblasts; actives raise or lower the signal
In short: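 Human primary keratinocyte/foreskin fibroblast co-culture dosed with chemical and sampled at 24 h. TIMP-2 levels quantified by ELISA; bidirectional fitting against DMSO negative control as baseline.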

[19] = read-out: Interferon-gamma inducible Protein 10 (IP10), CXCL10 (gene 3627); assay: BSK_KF3CT_IP10: BioMAP Diversity Plus: KF3CT Assay for Interferon-gamma inducible Protein 10 (IP10) Biomarker Activity (AID 2283068); conditions: primary human keratinocytes with fibroblasts; actives raise or lower the signal
In short: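 KF3CT co-culture (keratinocytes + foreskin fibroblasts), 24 h compound, IP-10 by ELISA; bidirectional fit vs DMSO baseline.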

Measured: AC50

E-selectin (Homo sapiens), sequence (P16581 whole entry, looked up): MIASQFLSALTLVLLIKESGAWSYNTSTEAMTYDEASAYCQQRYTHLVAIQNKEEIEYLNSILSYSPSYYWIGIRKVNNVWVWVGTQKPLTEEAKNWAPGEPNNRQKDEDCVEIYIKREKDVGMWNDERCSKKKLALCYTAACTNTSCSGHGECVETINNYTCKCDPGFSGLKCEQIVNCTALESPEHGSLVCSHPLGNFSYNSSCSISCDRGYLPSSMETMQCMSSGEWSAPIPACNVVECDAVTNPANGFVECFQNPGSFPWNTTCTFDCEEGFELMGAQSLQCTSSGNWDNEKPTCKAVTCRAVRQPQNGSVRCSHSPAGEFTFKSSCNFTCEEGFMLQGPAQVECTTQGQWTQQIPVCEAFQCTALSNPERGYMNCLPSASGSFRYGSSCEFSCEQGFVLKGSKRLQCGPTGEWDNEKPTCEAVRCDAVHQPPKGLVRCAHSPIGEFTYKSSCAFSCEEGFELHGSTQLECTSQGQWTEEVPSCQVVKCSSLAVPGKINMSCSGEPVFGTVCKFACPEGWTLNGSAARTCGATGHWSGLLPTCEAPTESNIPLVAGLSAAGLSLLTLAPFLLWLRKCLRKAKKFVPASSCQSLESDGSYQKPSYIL

CCN(CC)c1ccccc1
not listed: [18] | [19]
inactive: all other assays above

Nc1cc2c3c(c1)C(c1ccccc1)=N[C@@H](NC(=O)c1cccnc1)C(=O)N3CC2
active: [7] 523 nM
not listed: [15] | [18] | [19]
inactive: all other assays above

OCC1CO1 (centres undefined)
not listed: [15] | [19]
inactive: all other assays above

CCOc1ccc(C(C)(C)COCc2cccc(Oc3ccccc3)c2)cc1
active: [1] 2260 nM
not listed: [18] | [19]
inactive: all other assays above

CCOC(=O)c1ccccc1C(=O)OCC
not listed: [5] | [15]
inactive: all other assays above

CCCCOCCOP(=O)(OCCOCCCC)OCCOCCCC
active: [11] 16 nM | [13] 3970 nM
not listed: [5] | [18]
inactive: all other assays above

CC(O)C(F)(F)C(F)(F)F (centres undefined)
not listed: [5] | [11] | [19]
inactive: all other assays above
